# Measurements from PubChem BioAssay (EPA / NIEHS).
# Results filed as inconclusive are left out. Activity calls are given as the source filed them. The calls were made as follows: active = hit-call score of the fitted dose curve at least 0.9, where 1 is the maximum; inconclusive = response in the unintended direction; inactive = score below 0.9.
# How the values were obtained:
# [1] = biological target: Peroxisome proliferator-activated receptor gamma (Homo sapiens) (UniProt P37231); assay: ATG_hPPARg_XSP1: Attagene TRANS-FACTORIAL Multi-Species (XSP1) HepG2 Assay for human Peroxisome Proliferator-activated Receptor gamma (PPARg) (AID 2283800)
# Chain of Peroxisome proliferator-activated receptor gamma (Homo sapiens) (P37231 whole entry, looked up, the tested form may be a part): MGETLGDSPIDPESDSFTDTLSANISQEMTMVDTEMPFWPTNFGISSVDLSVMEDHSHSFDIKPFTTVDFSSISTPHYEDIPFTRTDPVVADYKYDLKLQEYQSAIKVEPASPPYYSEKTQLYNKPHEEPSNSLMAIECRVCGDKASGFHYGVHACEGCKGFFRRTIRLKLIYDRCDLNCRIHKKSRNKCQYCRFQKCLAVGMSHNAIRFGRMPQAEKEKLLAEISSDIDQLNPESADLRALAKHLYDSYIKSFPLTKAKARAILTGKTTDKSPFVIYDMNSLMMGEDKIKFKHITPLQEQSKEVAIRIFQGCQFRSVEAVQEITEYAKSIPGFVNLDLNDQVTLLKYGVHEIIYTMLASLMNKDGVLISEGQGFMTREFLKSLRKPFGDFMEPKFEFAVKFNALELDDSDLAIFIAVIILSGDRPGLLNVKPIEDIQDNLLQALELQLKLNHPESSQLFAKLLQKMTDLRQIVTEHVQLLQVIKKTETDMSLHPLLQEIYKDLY
# Method in brief: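 Reporter mRNA induction, measured by RT-PCR with capillary electrophoresis 24 h after dosing, scored as gain over DMSO. Transfected HepG2 cells express exogenous NR-Gal4 chimeras driving GAL4-UAS reporters; medium includes 3 nM 6-alpha-fluorotestosterone.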
# [2] = tested on: zebrafish Peroxisome Proliferator-activated Receptor gamma (PPARg), gene 557037; assay: ATG_zfPPARg_XSP1: Attagene TRANS-FACTORIAL Multi-Species (XSP1) HepG2 Assay for zebrafish Peroxisome Proliferator-activated Receptor gamma (PPARg) (AID 2283801)
# Method in brief: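 Trans-activation readout of chimeric zebrafish PPARg–GAL4 in transiently transfected human HepG2 cells, 24 h chemical exposure (medium includes 3 nM 6-alpha-fluorotestosterone). Reporter transcripts measured by RT-PCR and capillary electrophoresis, fitted as gain over DMSO.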
# [3] = biological target: mouse Peroxisome Proliferator-activated Receptor gamma (PPARg), Pparg (gene 19016) (UniProt P37238); assay: ATG_mPPARg_XSP1: Attagene TRANS-FACTORIAL Multi-Species (XSP1) HepG2 Assay for mouse Peroxisome Proliferator-activated Receptor gamma (PPARg) (AID 2283802)
# Chain of mouse Peroxisome Proliferator-activated Receptor gamma (PPARg), Pparg (gene 19016) (P37238 whole entry, looked up): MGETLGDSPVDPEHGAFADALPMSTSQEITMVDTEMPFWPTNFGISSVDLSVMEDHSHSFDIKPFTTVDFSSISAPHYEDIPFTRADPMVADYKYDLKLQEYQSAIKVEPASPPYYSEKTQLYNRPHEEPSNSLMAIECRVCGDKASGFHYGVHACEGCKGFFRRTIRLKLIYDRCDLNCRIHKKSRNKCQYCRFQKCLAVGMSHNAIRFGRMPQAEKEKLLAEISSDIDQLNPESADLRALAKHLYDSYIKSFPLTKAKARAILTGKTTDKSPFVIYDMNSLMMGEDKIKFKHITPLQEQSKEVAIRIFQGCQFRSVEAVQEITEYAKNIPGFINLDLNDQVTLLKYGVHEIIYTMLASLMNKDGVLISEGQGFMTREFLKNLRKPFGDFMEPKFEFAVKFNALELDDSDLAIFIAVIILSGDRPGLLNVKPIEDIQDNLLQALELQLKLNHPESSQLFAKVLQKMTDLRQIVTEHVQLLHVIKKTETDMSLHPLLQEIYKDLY
# Procedure: ATG_XSP1_multi-species_TRANS is a cell-based, multiplexed assay created by modifying the existing Attagene TRANS-FACTORIAL system to include a panel of nuclear receptors from some or all the following species: human (Homo sapiens), mouse (Mus musculus), frog (Xenopus laevis), zebrafish (Danio rerio), chicken (Gallus gallus), and turtle (Chrysemys picta). The ECOTOX-FACTORIAL format uses HepG2, a human liver cell line, with measurements taken at 24 hours after chemical dosing in a 24-well plate. Xsp1 included 3 nM 6-alpha-fluorotestosterone to partially stimulate the androgen receptor.ATG_mPPARg_XSP1 is one of 29 assay components measured or calculated from the ATG_XSP1_multi-species_TRANS assay. It is designed to make measurements of mRNA induction, a form of inducible reporter, as detected with fluorescence intensity signals by Reverse transcription polymerase chain reaction (RT-PCR) and Capillary electrophoresis technology.The assay endpoint ATG_mPPARg_XSP1 was analyzed in the positive analysis fitting direction relative to DMSO as the negative control and baseline of activity. […] Furthermore, this assay endpoint can be referred to as a primary readout, because this assay has produced multiple assay endpoints where this one serves a reporter gene function. […]
# [4] = biological target: Nuclear receptor subfamily 1 group I member 2 (Mus musculus) (UniProt O54915); assay: ATG_mPXR_XSP1: Attagene TRANS-FACTORIAL Multi-Species (XSP1) HepG2 Assay for mouse Pregnane X Receptor (PXR) (AID 2283803)
# Chain of Nuclear receptor subfamily 1 group I member 2 (Mus musculus) (O54915 whole entry, looked up, the tested form may be a part): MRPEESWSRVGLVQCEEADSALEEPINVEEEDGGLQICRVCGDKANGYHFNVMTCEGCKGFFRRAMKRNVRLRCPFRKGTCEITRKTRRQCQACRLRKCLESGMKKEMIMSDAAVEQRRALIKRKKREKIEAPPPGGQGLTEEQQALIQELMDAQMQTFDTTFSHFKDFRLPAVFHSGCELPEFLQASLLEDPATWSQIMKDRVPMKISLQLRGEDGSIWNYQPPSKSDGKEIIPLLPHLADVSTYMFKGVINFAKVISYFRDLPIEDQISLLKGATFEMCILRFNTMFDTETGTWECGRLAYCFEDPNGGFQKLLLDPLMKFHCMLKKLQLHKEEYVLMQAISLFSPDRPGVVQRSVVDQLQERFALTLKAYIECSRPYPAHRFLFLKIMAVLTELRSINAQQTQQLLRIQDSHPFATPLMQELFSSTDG
# Method in brief: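 Transiently transfected HepG2 cells expressing a receptor-Gal4 chimera drive a GAL4-UAS reporter; 3 nM 6-alpha-fluorotestosterone included. Reporter mRNA read 24 h post-dose by RT-PCR and capillary electrophoresis; gain of signal relative to DMSO.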
# [5] = tested on: turtle Thyroid Hormone Receptor, alpha (TRa), gene 101949057; assay: ATG_trTRa_XSP1: Attagene TRANS-FACTORIAL Multi-Species (XSP1) HepG2 Assay for turtle Thyroid Hormone Receptor, alpha (TRa) (AID 2283806)
# Method in brief: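 After 24 h chemical exposure, reporter transcripts were measured by RT-PCR with fluorescent primer extension, HpaI digestion and capillary electrophoresis. Cells were transiently transfected HepG2 expressing exogenous NR-Gal4 chimeras; medium contained 3 nM 6-alpha-fluorotestosterone; fitted upward relative to DMSO.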
# [6] = biological target: zebrafish Thyroid Hormone Receptor alpha (TRa), thraa (gene 30670) (UniProt Q98867); assay: ATG_zfTRa_XSP1: Attagene TRANS-FACTORIAL Multi-Species (XSP1) HepG2 Assay for zebrafish Thyroid Hormone Receptor alpha (TRa) (AID 2283807)
# Chain of zebrafish Thyroid Hormone Receptor alpha (TRa), thraa (gene 30670) (Q98867 whole entry, looked up, the tested form may be a part): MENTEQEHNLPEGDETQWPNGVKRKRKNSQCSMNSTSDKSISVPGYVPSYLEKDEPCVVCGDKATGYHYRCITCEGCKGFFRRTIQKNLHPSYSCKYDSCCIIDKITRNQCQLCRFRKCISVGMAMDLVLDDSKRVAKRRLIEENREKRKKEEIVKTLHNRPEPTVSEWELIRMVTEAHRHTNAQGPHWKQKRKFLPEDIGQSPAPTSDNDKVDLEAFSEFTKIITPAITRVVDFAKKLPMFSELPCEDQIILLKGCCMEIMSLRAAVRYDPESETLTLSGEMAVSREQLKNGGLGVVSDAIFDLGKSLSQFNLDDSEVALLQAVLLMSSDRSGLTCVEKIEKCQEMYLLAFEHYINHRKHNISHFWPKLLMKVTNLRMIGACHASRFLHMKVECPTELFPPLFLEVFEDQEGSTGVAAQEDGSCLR
# Method in brief: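 Reporter transcripts driven by a chimeric zebrafish TRa–Gal4 protein were measured by RT-PCR with fluorescent labelling and capillary electrophoresis. These came from transiently transfected HepG2 cells after 24 h chemical exposure, with 3 nM 6-alpha-fluorotestosterone added; baseline was DMSO.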
# [7] = biological target: human Thyroid hormone Receptor beta (TRb), THRB (gene 7068) (UniProt P10828); assay: ATG_hTRb_XSP1: Attagene TRANS-FACTORIAL Multi-Species (XSP1) HepG2 Assay for human Thyroid hormone Receptor beta (TRb) (AID 2283808)
# Chain of human Thyroid hormone Receptor beta (TRb), THRB (gene 7068) (P10828 whole entry, looked up, the tested form may be a part): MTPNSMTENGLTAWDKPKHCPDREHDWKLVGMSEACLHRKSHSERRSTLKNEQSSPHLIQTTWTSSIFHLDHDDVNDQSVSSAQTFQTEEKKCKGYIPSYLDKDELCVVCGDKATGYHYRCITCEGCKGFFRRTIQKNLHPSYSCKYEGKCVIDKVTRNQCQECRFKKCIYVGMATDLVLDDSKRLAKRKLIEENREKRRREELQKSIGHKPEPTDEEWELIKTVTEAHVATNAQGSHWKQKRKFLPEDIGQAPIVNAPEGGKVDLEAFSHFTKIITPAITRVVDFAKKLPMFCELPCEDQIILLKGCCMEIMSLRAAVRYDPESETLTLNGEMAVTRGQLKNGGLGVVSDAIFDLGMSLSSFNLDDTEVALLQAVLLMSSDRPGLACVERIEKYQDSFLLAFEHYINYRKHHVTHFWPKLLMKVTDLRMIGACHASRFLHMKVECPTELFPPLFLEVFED
# Method in brief: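 Readout is reporter mRNA induction measured by RT-PCR, fluorescent labelling and capillary electrophoresis, fitted upward relative to DMSO. Transiently transfected human HepG2 cells expressing NR-Gal4 chimeras were dosed for 24 h, medium containing 3 nM 6-alpha-fluorotestosterone.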
# [8] = biological target: zebrafish Thyroid Hormone Receptor beta (TRb), thrb (gene 30607) (UniProt Q9PVE4); assay: ATG_zfTRb_XSP1: Attagene TRANS-FACTORIAL Multi-Species (XSP1) HepG2 Assay for zebrafish Thyroid Hormone Receptor beta (TRb) (AID 2283809)
# Chain of zebrafish Thyroid Hormone Receptor beta (TRb), thrb (gene 30607) (Q9PVE4 whole entry, looked up, the tested form may be a part): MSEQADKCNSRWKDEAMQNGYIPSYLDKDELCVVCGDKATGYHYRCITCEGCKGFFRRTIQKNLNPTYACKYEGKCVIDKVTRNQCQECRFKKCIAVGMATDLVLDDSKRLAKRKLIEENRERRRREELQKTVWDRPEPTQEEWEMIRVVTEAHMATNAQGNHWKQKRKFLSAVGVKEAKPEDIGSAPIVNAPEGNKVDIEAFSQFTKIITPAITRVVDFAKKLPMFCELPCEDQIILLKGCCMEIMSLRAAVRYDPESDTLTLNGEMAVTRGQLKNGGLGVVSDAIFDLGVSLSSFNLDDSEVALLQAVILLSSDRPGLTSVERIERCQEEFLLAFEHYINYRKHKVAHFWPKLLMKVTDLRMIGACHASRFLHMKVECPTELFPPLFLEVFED
# Method in brief: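 HepG2 cells transiently transfected with multiplexed GAL4-UAS reporter units expressing chimeric zebrafish TRb–Gal4. Dosed 24 h with 3 nM 6-alpha-fluorotestosterone present; reporter mRNA measured by RT-PCR, HpaI digestion and capillary electrophoresis; gain of signal versus DMSO.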
# [9] = ATG_XTT_Cytotoxicity_XSP1: Cytotoxicity Assessment in the Attagene TRANS-FACTORIAL Multi-Species (XSP1) HepG2 Assay (AID 2283810)
# Method in brief: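 XTT viability readout taken at 24 hours post-dosing in HepG2 liver cells co-treated with 3 nM 6-alpha-fluorotestosterone. Signal loss relative to DMSO controls reflects cytotoxicity.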
# [10] = ATG_M_06_XSP2: Attagene TRANS-FACTORIAL Multi-Species (XSP2) HepG2 Assay for M06 Transcription Factor (Internal Marker) (AID 2283811);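 also: internal background marker reporter mRNA measured by RT-PCR and capillary electrophoresis; hits are increases in signal above the DMSO baseline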
# Method in brief: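 Cells of the human liver line HepG2 carried transfected reporter transcription units and were treated for 24 h. Induced reporter transcripts were detected by fluorescence after RT-PCR and capillary electrophoresis, with activity fitted in the gain direction against DMSO.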
compound,measurement,setting,value
O=P(Oc1ccccc1)(Oc1ccccc1)Oc1ccccc1,AC50,[1],6.88 µM (active)
same,AC50,[2],8.08 µM (active)
same,AC50,[3],6.18 µM (active)
same,AC50,[4],0.367 µM (active)
same,outcome,[5],inactive
same,AC50,[6],25.4 µM (active)
same,outcome,[7],inactive
same,outcome,[8],inactive
same,outcome,[9],inactive
same,outcome,[10],inactive
CCCCc1ccc(O)cc1,outcome,[10],inactive
O=S(=O)(c1ccc(O)cc1)c1ccc(O)cc1,outcome,[10],inactive
CC(C)(C)c1ccc(O)cc1,outcome,[10],inactive
c1ccc2c(c1)Nc1ccccc1S2,outcome,[10],inactive
